This note sets out measurements from PubChem BioAssay AID1671202 (University of Kansas High Throughput Screening Laboratory, 2021).

Structures are written as SMILES. Among all 190,000 compounds or so, about 6,900 (3.6%) were called active. The sample as a whole holds a higher share of actives than the screen did. Unmarked numbers belong to inactive results. Cut-off read from the data, not from the text of the source: active = inhibition above about 50%; inactive = the rest.

Chain of Huntingtin (Homo sapiens) (P42858 whole entry, looked up, stated change not applied): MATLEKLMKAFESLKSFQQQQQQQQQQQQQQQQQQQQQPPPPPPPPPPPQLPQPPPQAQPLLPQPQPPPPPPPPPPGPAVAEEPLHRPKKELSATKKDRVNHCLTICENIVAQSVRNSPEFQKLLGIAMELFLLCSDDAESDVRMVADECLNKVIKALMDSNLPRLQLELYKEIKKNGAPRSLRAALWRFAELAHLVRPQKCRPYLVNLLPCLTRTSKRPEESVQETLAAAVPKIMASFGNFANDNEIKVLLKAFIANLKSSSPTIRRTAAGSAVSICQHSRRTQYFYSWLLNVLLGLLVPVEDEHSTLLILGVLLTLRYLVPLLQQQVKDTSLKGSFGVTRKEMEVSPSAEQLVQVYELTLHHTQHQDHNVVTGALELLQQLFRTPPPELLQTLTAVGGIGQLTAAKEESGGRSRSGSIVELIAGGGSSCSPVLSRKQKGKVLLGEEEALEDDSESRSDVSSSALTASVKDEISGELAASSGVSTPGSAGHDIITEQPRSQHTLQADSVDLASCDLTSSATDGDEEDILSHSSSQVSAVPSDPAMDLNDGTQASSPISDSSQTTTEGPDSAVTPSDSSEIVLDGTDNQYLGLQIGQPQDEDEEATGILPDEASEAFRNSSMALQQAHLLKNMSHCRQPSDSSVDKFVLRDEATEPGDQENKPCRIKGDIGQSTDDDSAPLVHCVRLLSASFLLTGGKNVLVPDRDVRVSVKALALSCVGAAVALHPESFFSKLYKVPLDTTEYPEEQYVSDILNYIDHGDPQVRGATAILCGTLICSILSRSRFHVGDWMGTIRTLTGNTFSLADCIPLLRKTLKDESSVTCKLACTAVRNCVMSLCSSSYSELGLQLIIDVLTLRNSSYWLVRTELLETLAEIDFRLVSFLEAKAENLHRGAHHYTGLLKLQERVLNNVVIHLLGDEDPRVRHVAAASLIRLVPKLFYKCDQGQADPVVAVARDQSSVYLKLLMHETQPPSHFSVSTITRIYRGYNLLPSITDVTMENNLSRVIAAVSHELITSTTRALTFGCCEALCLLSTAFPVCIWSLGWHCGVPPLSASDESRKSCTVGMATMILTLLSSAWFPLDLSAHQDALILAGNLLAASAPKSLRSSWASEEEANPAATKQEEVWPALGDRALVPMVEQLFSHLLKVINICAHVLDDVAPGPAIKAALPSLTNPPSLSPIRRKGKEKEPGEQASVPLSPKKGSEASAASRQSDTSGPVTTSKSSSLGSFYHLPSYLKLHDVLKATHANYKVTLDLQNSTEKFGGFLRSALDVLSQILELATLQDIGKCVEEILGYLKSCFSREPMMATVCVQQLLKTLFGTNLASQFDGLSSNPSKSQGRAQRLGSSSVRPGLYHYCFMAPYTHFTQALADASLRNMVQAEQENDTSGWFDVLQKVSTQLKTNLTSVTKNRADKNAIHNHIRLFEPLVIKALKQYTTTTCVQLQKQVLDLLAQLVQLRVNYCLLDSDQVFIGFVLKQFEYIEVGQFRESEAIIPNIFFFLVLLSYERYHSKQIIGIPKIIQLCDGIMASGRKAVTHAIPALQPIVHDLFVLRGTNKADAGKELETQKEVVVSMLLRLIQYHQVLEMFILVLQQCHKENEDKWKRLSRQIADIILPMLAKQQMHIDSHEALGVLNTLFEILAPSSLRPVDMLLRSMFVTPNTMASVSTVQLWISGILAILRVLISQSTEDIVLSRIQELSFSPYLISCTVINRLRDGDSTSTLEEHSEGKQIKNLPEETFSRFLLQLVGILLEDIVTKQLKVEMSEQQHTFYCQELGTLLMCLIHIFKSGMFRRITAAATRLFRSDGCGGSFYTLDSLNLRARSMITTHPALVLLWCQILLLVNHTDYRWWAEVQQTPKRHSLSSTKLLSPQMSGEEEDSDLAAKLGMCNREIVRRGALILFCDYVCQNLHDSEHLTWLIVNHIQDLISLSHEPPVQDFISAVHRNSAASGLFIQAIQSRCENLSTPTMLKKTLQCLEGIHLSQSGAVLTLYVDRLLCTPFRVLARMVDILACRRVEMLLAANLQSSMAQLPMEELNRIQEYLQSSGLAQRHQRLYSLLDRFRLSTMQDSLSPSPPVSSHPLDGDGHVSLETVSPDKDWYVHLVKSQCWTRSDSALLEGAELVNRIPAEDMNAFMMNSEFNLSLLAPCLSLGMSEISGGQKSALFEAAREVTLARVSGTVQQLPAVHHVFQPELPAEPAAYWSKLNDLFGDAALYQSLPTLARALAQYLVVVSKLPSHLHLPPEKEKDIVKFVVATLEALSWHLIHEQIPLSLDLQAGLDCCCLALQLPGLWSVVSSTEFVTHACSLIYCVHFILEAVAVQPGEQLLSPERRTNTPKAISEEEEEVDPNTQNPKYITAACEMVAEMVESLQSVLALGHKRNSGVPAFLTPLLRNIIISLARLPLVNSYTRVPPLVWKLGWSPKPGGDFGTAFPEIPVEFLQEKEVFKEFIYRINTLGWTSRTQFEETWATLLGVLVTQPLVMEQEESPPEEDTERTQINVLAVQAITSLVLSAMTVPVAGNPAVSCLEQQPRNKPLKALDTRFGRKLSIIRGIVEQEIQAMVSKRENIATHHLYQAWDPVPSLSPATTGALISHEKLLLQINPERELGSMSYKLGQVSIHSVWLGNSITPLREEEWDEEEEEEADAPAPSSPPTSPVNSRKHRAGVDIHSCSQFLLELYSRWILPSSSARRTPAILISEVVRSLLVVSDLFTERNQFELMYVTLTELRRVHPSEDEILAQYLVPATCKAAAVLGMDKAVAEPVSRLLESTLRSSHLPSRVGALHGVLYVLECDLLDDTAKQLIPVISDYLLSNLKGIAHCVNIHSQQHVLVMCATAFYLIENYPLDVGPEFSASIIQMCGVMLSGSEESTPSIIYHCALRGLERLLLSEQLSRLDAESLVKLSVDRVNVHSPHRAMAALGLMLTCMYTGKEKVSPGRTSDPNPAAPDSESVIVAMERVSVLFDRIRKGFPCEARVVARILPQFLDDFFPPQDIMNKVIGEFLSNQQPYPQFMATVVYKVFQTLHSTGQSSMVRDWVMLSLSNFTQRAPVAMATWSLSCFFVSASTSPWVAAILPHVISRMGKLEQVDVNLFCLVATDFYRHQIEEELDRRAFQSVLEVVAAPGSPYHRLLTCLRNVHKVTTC

This assay concerns the target Huntingtin (Homo sapiens) (UniProt P42858). Description: mutant huntingtin-calmodulin interaction inhibitors – biochemical, AlphaScreen, primary screen (AID 1671202).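 Note: 0% = both proteins with DMSO and 100% = one protein alone.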 The following applies: AlphaScreen His-mHTT/GST-CaM binding, luminescence; at 15 µM, stronger effect = higher value. In general terms: Alpha assays give light when donor and acceptor beads are brought close together.
As a reminder, the inhibition is the change of the read-out against control, counted positive when it falls. Take `Cc1cccc(C(=O)N2CCCN(C(=O)c3cccc(C)c3)CC2)c1`: the inhibition is -1.9%. Next, `COc1ccc(-c2c(C)c3ccc(O)c(CN4CCCC4)c3oc2=O)cc1OC`: 2.3%. As for `O=C(Nc1cccc(C(F)(F)F)c1)C(=O)c1c(O)[nH]c2ccccc12`, the inhibition was 10%. Then `CC(C)CCNC(=O)C1(C)CCC(=O)N1Cc1ccc(OC(C)C)cc1` (configuration not stated), with 0.89%; and `CSc1nc(SC)c2c3c(sc2n1)CSC(C)(C)C3`, with 2%. In the case of `Cn1cc(CCN2CCN(C(=O)c3ccc(C(F)(F)F)cc3)CC2)c2cccnc21`, the inhibition was 54.6% (active). Next, `CCOc1ccc(C2Nc3ccc4ncccc4c3C3=C2C(=O)CC(C)(C)C3)cc1` (configuration not stated): 3%; `N#C/C(=C\c1ccc(O)cc1)c1nc(-c2ccc(Cl)cc2)cs1`: 58.9% (active); `CC(=O)Nc1nonc1N1C(=N)S/C(=C\c2ccc(-c3cccc(F)c3)o2)C1=O`: 57% (active). Next, `COc1ccc(-n2nc3c(c2NC(=O)c2cccc(OC)c2OC)CS(=O)C3)cc1` (configuration not stated): 5%. Then `Cc1cccc(NC(=O)c2cc3c(CO)cnc(C)c3oc2=Nc2ccc(Cl)cc2)c1`, with -1%; and `COc1ccc(-c2coc3c(C)c4oc(=O)c5ccccc5c4cc23)cc1F`, with 2%; and `O=C(NC(C(=O)N1CCCCC1)C12CC3CC(CC(C3)C1)C2)c1ccc(F)cc1` (configuration not stated), with 2.5%.

Consider `CC(=O)c1cccc(NC(=O)C2CCN(S(=O)(=O)c3ccc(Br)cc3)CC2)c1`, for which the inhibition was -1.7%.

Regarding `COc1cc(/C=C(\C#N)c2nc3ccccc3[nH]2)ccc1OCC#N`, the inhibition was 12%. Take `O=C1C2C3C=CC(C3)C2C(=O)N1c1ccc(Nc2ccc3c(c2)CCC3)c([N+](=O)[O-])c1` (configuration not stated): the inhibition was 74% (active).

For the compound `O=[N+]([O-])c1c(Cl)cc(Cl)c2nsnc12`, the inhibition was 88% (active). As to `N#C/C(=C\c1cccs1)c1nc(-c2ccc3c(c2)OCO3)cs1`, the inhibition is -4.4%.

`CC(C)NC(=O)c1ccc(C(=O)NC(C)C)nc1`: the inhibition is 0.9%.

For the compound `O=C(c1ccc(F)cc1)N1CCc2nc[nH]c2C1`, the inhibition is -20.2%. For the compound `COc1cc(OC)cc(C(=O)Nc2nc(C)c(C)s2)c1`, the inhibition is 9.5%. On to `COc1ccc(C2C(=C(O)c3ccc(C)cc3)C(=O)C(=O)N2c2ccccn2)cc1` (configuration not stated), for which the inhibition is 2.6%. Next, `Cc1ccc(NC2CC(=O)N(c3cccc(Cl)c3)C2=O)cc1` (configuration not stated): -2%; `CC(C)=CC(=O)CC(C)(O)c1ccccc1` (configuration not stated): 1.5%; `O=C(NCc1ccccc1F)c1cc2n(n1)CCCC2`: -5.1%.

For the compound `COc1cc(/C=C2/SC(=O)NC2=O)cc(Br)c1O`, the inhibition was 7%. Next, `CC1CC(C)CN(CC(O)COc2ccc(C34CC5CC(CC(C5)C3)C4)cc2)C1` (configuration not stated): 65.1% (active).

Take `CCOC(=O)C1CCN(C(=O)CCN2C(=O)c3ccccc3S2(=O)=O)CC1`: the inhibition was -1.8%.

On to `CCCCN1CC(C)(C)[C@H](CC(=O)Nc2ccc(Br)cc2)C1=O`, for which the inhibition was -13.5%.

For the compound `COc1cccc(CN2COc3ccc4c(c3C2)OC(=Cc2cccnc2)C4=O)c1`, the inhibition was 3.4%.

Turning to `CC(C)C(=O)Nc1ccc(N2CCCN(C(=O)C3CC3)CC2)nc1`, the inhibition was -1%. Next, `c1ccc2[nH]c(-c3nc4ccccc4[nH]3)nc2c1`: 7.27%; `Cc1ccc2[nH]cc(CCN3CC(C(=O)Nc4cccc(C)c4C)CC3=O)c2c1` (configuration not stated): 30.5%. Next, `COc1ccc(-c2csc(/C(C#N)=C/Nc3cccc([N+](=O)[O-])c3)n2)cc1`: -1%; `O=C1/C(=C/c2ccc3c(c2)OCO3)CCC/C1=C\c1ccc2c(c1)OCO2`: 58% (active); `O=C(O)C1C2CCC3C(CCC21)C3C(=O)O` (configuration not stated): -1.3%.

For `Cc1cccc(-c2cc3n(n2)CCCN(C(=O)C(C)Oc2ccccc2)C3)c1` (configuration not stated), the inhibition was 42.9%. Then `COc1ccc(C(CC(=O)N2CCN(c3ccccc3)CC2)c2c(O)cc(OC)cc2OC)cc1` (configuration not stated), with 34.4%; and `O=S1(=O)c2ccc(Br)cc2OC[C@@H](Cc2ccccc2)N1Cc1cn(Cc2ccco2)nn1`, with 5.1%. Next, `COc1ccc(S(=O)(=O)CCC(=O)Nc2ccccc2C(F)(F)F)cc1`: 1%; `O=C(NCc1ccccn1)C1CC(=O)N(CCc2c[nH]c3ccc(F)cc23)C1` (configuration not stated): 46.9%. Next, `Cc1cc(-c2nnc(NC(=O)C3CC(=O)N(c4ccc(C)c(C)c4)C3)o2)n(C)n1` (configuration not stated): 90.2% (active); `COc1nccnc1NS(=O)(=O)c1ccc(NC(=O)c2ccc(C(C)(C)C)cc2)cc1`: 13.2%.

As to `COc1ccccc1OCCNC(=O)CSc1ccc(C(F)(F)F)cc1[N+](=O)[O-]`, the inhibition is 2%. With `CC(=O)c1ccc(OCC(O)CN2CCN(c3ccccc3)CC2)cc1` (configuration not stated), the inhibition is 9.71%. Next, `CCCCN1CCN(C(=O)c2cn3cc(C)ccc3n2)CC1`: 0.1%. Next, `O=C(Nc1ccc(N2CCOCC2)cc1)c1cccc(Br)c1`: -1.7%; `Cc1ccc(SCC(=O)N2CCN(C)CC2)cc1`: 0.5%; `COc1ccccc1Oc1ncnc2scc(-c3ccc(F)cc3)c12`: -1%. Then `O=C(O)COc1ccccc1C(c1c[nH]c2ccccc12)c1c[nH]c2ccccc12`, with 88.9% (active).

As to `COc1ccc(CNC(=O)CN(c2ccc(I)cc2)S(C)(=O)=O)cc1`, the inhibition was -4.2%.

In the case of `O=C(CSc1oc(-c2ccco2)nc1S(=O)(=O)c1ccccc1)Nc1ccc(F)cc1`, the inhibition was 6%. Next, `COc1cccc(/C=C2\SC(=N)N(c3ccc(F)cc3)C2=O)c1`: 3%; `O=C(CSc1nnnn1-c1cccc2ccccc12)Nc1ccccc1Cl`: -8.1%; `COc1ccc(NS(=O)(=O)c2ccc(N3C(=O)CCC3=O)cc2)c(OC)c1`: -10.9%. Then `Cc1nn2cc(-n3cc([N+](=O)[O-])cn3)cnc2c1[N+](=O)[O-]`, with -2.97%; and `N#Cc1cccc(S(=O)(=O)NCCC2CCN(C(=O)c3ccccc3)CC2)c1`, with 34.6%; and `O=C1CSC(c2ccccc2[N+](=O)[O-])N1c1ccc(Oc2ccccc2)cc1` (configuration not stated), with 59% (active). Next, `COc1ccc(N2C(=O)C3N=NN(Cc4c(F)cccc4Cl)C3C2=O)cc1` (configuration not stated): -2.2%; `COc1ccc([N+](=O)[O-])cc1NCc1ccccc1Br`: -6.4%; `COc1cccc(C2CC(c3cc(Br)ccc3F)n3nnnc3N2)c1` (configuration not stated): 4.06%.

For `N#CC1=C(N)Oc2n[nH]c(-c3ccccc3)c2C1c1ccc(F)c(Br)c1` (configuration not stated), the inhibition was 20%. Next, `N#CC1=C(N)Oc2c(sc3ccccc23)C1c1ccco1` (configuration not stated): 53% (active); `Cc1ccc(N2CC(c3nnc(NC(=O)CCc4ccccc4)o3)CC2=O)cc1` (configuration not stated): 0.32%.

With `CCNC(=O)N(C)CC(=O)N1N=C(c2ccccc2F)CC1c1ccc(C)cc1` (configuration not stated), the inhibition was 24.6%. Then `Clc1ccc(-n2ncc3c(N4CCC5(CC4)OCCO5)ncnc32)cc1`, with 7%. Take `Cc1cc2c(cc1C)NC1(C[C@H]3CCC(=O)N4CC[C@@H](C1)[C@@H]34)C(=NC(C)(C)CC(C)(C)C)N2` (some centres not stated): the inhibition is 96.4% (active). Then `O=C(c1ccc(F)c(F)c1)N1CCc2[nH]cnc2C1c1ccccc1` (configuration not stated), with 17.4%. Regarding `COc1cc(NC(=O)c2ccccc2OC)c(OC)cc1Cl`, the inhibition is 9%. Next, `Cc1ccc(NC(=O)CSC2=NC(C)(C)N=C2c2ccccc2)c(C)c1`: -6.5%; `COc1cc(OC)c(N2C=C(C#N)S(=O)(=O)c3ccc(F)cc32)cc1Cl`: -0.3%; `CN1CCC(NC(=O)C2CCN(c3nc4ccc(-c5ccsc5)nc4s3)CC2)CC1`: 70.8% (active). Then `COc1ccccc1C1=NN(C(=O)CN2CCC(C)CC2)C(c2ccc(C)cc2)C1` (configuration not stated), with 12.9%. Consider `Cc1nc2c(C(=O)NC3CCCC3)cnn2c(C)c1Cc1cccc(Cl)c1`, for which the inhibition was 79% (active). Next, `CN1CCC2(CC1)N=C(c1ccc3c(c1)OCO3)CC(c1cc(Cl)ccc1O)N2` (configuration not stated): 16%; `O=C(CSC1=Nc2ccccc2C2=NC(Cc3ccccc3)C(=O)N12)c1ccc(O)c(O)c1` (configuration not stated): 57% (active). Consider `CN1CCCc2cc(C(CNC(=O)c3ccccc3Cl)N3CCOCC3)ccc21` (configuration not stated), for which the inhibition was 19.8%. Next, `O=C1CC(c2ccc(Cl)cc2)CC2=C1C(c1ccsc1)Nc1ccccc1N2` (configuration not stated): 4%; `O=C(NCc1cccc(F)c1)c1cc2n(n1)CCCN(Cc1ccc(Cl)cc1)C2=O`: 16.8%.

For the compound `Cc1ccc(NC(=O)NCCC2CCN(S(=O)(=O)c3ccc(F)cc3)CC2)c(C)c1`, the inhibition is 42.8%. In the case of `COc1ccc(CN2CCc3nc(N4CCN(c5ncccn5)CC4)ncc3C2)cc1OC`, the inhibition is 55.5% (active).

As to `Cc1ccc(C)c(NC(=O)N2CCc3c(c(COCc4cccc(F)c4)nn3C)C2)c1`, the inhibition is 23.8%. Then `Cc1cccc(-c2nc(CN3CCN(C(=O)C4CC4)CC3)no2)c1`, with 4.1%. Then `CCN(CC)C(=O)C1CCN(c2nc3ccc(-c4ccc(OC)cc4)nc3s2)CC1`, with 66.8% (active); and `COc1ccc(C2CC(C(F)(F)F)n3ncc(C(=O)Nc4ccc(C)c(C)c4)c3N2)cc1OC` (configuration not stated), with 53% (active); and `Cc1cc(Nc2ccccc2)nc(N)n1`, with 0.7%. Next, `Cc1cc(C(=O)NCc2ccc(C)o2)c2cccc(-c3cccs3)c2n1`: -56.5%.
